Only some compounds are listed: those with a hit (about 4.8% of all), similar ones and a draw of the others.
HepG2 viability = kills HepG2 cells in TGF-b inhibitor counter-screen. HepG2 CAGA-GFP viability, ATP luminescence, 18 h. Potency, µM (titrated, usually from 46.1 µM), without a hit: at the top dose activity change, negative = cytotoxicity, usual class: cytotoxic. hit rate 0.76% among 410,000. AID 588856; also: potency is read from the fitted curve at half-maximal effect
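CellTiter-Glo luminescence gave cytotoxicity after 18 hours at 37 degrees C. The cells were HepG2 CAGA-GFP in 1% FBS DMEM, stimulated with 500 pg/mL TGF-beta after compound addition. %Activity was normalised to no-cell wells (complete cell-killing) and DMSO (no toxicity), and curves were fitted and classified.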
S2 tox = reduces viability in counter-screen for ATXN expression inhibitors | S2 cells (HEK-293 line with an ATXN2-luciferase reporter) viability, CellTiter-Fluor protease fluorescence, 24 h | Potency, µM (top dose mostly 56.7 µM), hits mostly cytotoxic | hit rate 0.49% among 400,000 | AID 651635; also: potency is read from the fitted curve at half-maximal effect; nearly all actives have a fitted effect of over 40% in size
D3 antag = D3 dopamine receptor (human) antagonism | P35462 | D3R cells, DiscoveRx beta-arrestin luminescence, antagonist mode; stronger effect = lower value | max response, negative = inhibition, % | hit rate 2.5% among 360,000 | AID 652054; in the data active = max response below about -50%; inconclusive = no clear call, values can overlap the other calls; also: % is scaled to controls: 0 for no effect and ±100 for the full control effect
Target sequence (P35462 whole entry, looked up): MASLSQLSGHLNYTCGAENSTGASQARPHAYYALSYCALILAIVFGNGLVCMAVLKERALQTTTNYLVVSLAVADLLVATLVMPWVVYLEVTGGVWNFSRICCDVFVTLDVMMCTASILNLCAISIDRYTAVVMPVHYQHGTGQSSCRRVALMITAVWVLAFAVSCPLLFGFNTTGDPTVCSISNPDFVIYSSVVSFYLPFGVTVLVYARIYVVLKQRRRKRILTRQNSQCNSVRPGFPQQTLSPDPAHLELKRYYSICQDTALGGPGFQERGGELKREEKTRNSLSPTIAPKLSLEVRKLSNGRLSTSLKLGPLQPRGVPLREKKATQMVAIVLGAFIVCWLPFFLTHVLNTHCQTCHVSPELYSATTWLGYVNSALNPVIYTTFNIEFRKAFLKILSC
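Cells expressing the human receptor were seeded at 1500 cells/well, incubated overnight at 37 degrees C in 5% CO2, then exposed to library compounds with dopamine controls for 90 minutes at 37 degrees C before luminescent detection.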
ATXN2 expr inh = inhibitors of ATXN2 expression; Potency, µM (titrated, usually from 57 µM), for inactives: at the highest dose activity change, negative = inhibition, actives largely listed as inhibitors; HEK-293 ATXN2-luciferase reporter, luminescence, 24 h; hit rate 0.72% among 360,000; also: potency is read from the fitted curve at half-maximal effect; % is scaled to controls: 0 for no effect and ±100 for the full control effect; nearly all actives have a fitted effect of over 55% in size
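qHTS (up to 57 uM final) was run with 24 h compound exposure of reporter cells at 37 °C. Each well was multiplexed: SteadyGlo luminescence measured ATXN2-luciferase expression after a fluorogenic Gly-Phe-AFC viability readout (25 uM final).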
TGFb SMAD3 inh = TGF-b pathway inhibition; Potency, µM (doses to about 46.1 µM), inactives show top-dose activity, negative = inhibition, hits mostly inhibitors; HepG2 CAGA-GFP TGF-b/SMAD3 reporter, GFP fluorescence, 18 h; TGF-beta stimulated, 500 pg/mL final; AID 588855; hit rate 1.2% among 410,000; also: potency is read from the fitted curve at half-maximal effect; % is scaled to controls: 0 for no effect and ±100 for the full control effect; nearly all actives have a fitted effect of over 65% in size
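TGF-beta reporter screen: HEPG2 CAGA-GFP, 1% FBS, 500 pg/mL TGF-beta final, 18 h; per-cell GFP summed per well; curves fitted and categorized by class.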
DRD3 agonist = agonists of human D3 dopamine receptor | AID 652048 | hit rate 0.58% among 410,000 | max activation, % | D3R DiscoveRx beta-arrestin cells, luminescence, 90 min; in the data active = max activation above about 30%; also: 0% is about no effect
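Cells at 1500/well, incubated overnight, then treated with pinned compounds (dopamine as control) for 90 min at 37 degrees C. DiscoveRx reagent added for 30 - 60 minutes at room temperature; luminescence read.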
Active calls of the source: *; i = inactive; ? = inconclusive; . = no result given; ! = not confirmed by another sample; [ ] = dose if it differs, or a comment. Unless noted, calls follow the shape of the dose curve; as a rule, active = well fitted curve in the direction sought with a large enough effect; inconclusive = small, poorly fitted or top-dose-only effect, or another doubt; inactive = no such curve, though single readings can be large; an effect the other way counts as inactive or inconclusive.

SMILES	HepG2 viability	S2 tox	D3 antag	ATXN2 expr inh	TGFb SMAD3 inh	DRD3 agonist
COc1ccccc1CNC(=O)Cn1c(-c2cccs2)cc2cc(F)ccc21	2%	i	.	-5%	15%	1
COc1ccc2ccccc2c1CN1CCCC(CO)C1 (stereo not given)	-13%	i	-9	-5%	0%	-4
O=C(CCN1C(=O)c2cccc3cccc(c23)C1=O)NCc1ccco1	-7%	i	-13	-6%	-6%	34*
CCC(Sc1nc(C)cc(C)n1)C(=O)O (stereo not given)	-4%	i	10	8%	1%	7
COc1cccc(/C=N/NC(=O)c2cc(-c3ccccn3)nc3ccccc23)c1O	-3%	?	5	5µM*	-24%	2
CCOc1ccc(OCC)c(NS(=O)(=O)c2c(C(=O)N3CCCCCC3)c(C)n(C)c2C)c1	8%	i	.	1%	28%	5
COc1ccc(-n2c(C)cc(/C=C3\C(=O)NN(c4ccccc4)C3=O)c2C)cc1	9%	i	-59*	36%	1%	4
O=C(N/N=C/c1cc([N+](=O)[O-])ccc1O)c1cccc(N2CCCC2=O)c1	-16%	?	-28	18µM*	4%	-11
COc1cccc2cc(-c3nc(Nc4cccc(C)c4)sc3C)c(=O)oc12	-40%	i	.	3%	-19%	80*
CC(CCc1ccccc1)NC(=O)CN1CCN(Cc2ccccc2)C1=O (stereo not given)	-14%	i	26	-5%	6%	31*
O=C(c1ccccc1)c1ccsc1C(=O)c1ccccc1	-30%	.	10	.	-13%	2
Cn1nnc2c[n+](CC(=O)c3ccc4ccccc4c3)cc(Br)c21	-70%	?	-53*	?	?	-12
Cc1cccc(C(C)(C)C)c1OCCN1CCCC1	-52%	i	-93*	-30%	-10%	-36
Cc1ccc(Cl)cc1N1CCN(C(=O)c2cnn(-c3ccc(Cl)cc3)c2C2CCNCC2)CC1	11µM*	.	.	32µM*	?	-22
COc1ccc(OC)c(N(C)S(=O)(=O)c2ccc3c(c2)NC(=O)CC(=O)N3)c1	0%	i	.	-4%	-6%	3
O=C1C2CCCN2C(=O)N1CCCN1CCN(c2cccc(Cl)c2)CC1 (stereo not given)	-23%	?	-50*	-13%	-10%	-13
Cc1cccc(N2CCN(C(=O)c3cnn(-c4cccc(Cl)c4C)c3C3CCNCC3)CC2)c1C	-94%	.	.	.	18µM*	7
CN1CCC(N2CCN(C3CN(Cc4cn(Cc5cccc(C(F)(F)F)c5)nn4)S(=O)(=O)C3)CC2)CC1 (stereo not given)	.	?	-29	-1%	.	-4
O=C1C2CCCCN2C(=O)N1CCCCN1CCN(c2cccc(C(F)(F)F)c2)CC1 (stereo not given)	-16%	i	-140*	-11%	-17%	-26
CN(C(=O)c1ccc(NC(=O)c2ccco2)cc1)c1ccccc1	7.9µM*	.	1	17%	-2%	5
CC(C)(C)c1ccccc1OCCN1CCCC1	1%	i	-79*	-11%	-6%	-26
CCc1c(-c2ccccc2OC)ncn1Cc1cccc(-c2ccccc2)c1	.	.	3	.	.	-8
CCCCNCCOCCSc1ccc(Cl)cc1	-41%	i	-81*	-35%	?	-7
CCc1nn(C(CC)C(=O)NCCCN2CC(C)CC(C)C2)c(=O)c2cc3oc(C)cc3n12 (stereo not given)	-26%	i	-57*	8%	-2%	-22
COCCCNCCCOc1ccc(Cl)cc1C(C)(C)C	16µM*	?	?	?	?	-40
SMILES	HepG2 viability	S2 tox	D3 antag	ATXN2 expr inh	TGFb SMAD3 inh	DRD3 agonist
COc1cc(-c2noc(CCC(=O)Nc3cc(C)ccc3C)n2)cc(OC)c1OC	-5%	?	.	-4%	?	-5
CN1CCc2c(c3cnc4cc(Cl)ccc4c3n2C)C1	5%	.	.	.	-15%	.
CCCCc1c(Cc2ccccc2)ncn1CCc1ccccc1OC	.	.	0	14µM*	.	-5
CCCCN(C=O)c1c(CC)nc2c(OCC(=O)C(C)(C)C)cccn12	2%	i	-16	5%	22%	-2
CC(=O)Nc1cc(C(=O)N2CCCC2)ccc1S(=O)(=O)c1ccc(C)cc1	-3%	i	0	-6%	-2%	0
CC(C)C[C@H]1CNC(=O)C(=O)N1CC1CCN(CCc2ccc(-c3ccccc3)cc2)CC1	-15%	i	-60*	-23%	-9%	-45
COc1ccc(-n2cnc3cc(NS(=O)(=O)c4ccccc4)ccc32)cc1	-5%	i	-87*	39%	-4%	5
c1ccc(-c2nnc(NC3=NCCC3)o2)cc1	-17%	i	0	?	-5%	-10
Cn1c(=S)c2[nH]c(SCCC(C)(C)C)nc2n(C)c1=O	-33%	i	28	-30%	?	3
COC1=CC(=O)C=C(OC)C1=O	-118%	?	-121*	5.6µM*	?	-93
CCN(CC)c1ccc(N=Cc2ccc([N+](=O)[O-])o2)cc1	-77%	i	0	0%	-29%	-4
COc1ccc(CCN(Cc2ccccn2)C(=S)Nc2ccccc2C)cc1OC	-11%	i	28	1%	10%	-2
Cc1cc(C)n(-c2nc3cc(Cl)ccc3nc2N2CCN(c3cccc(C)c3C)CC2)n1	7%	i	.	14%	13%	-4
O=C(NNc1nc2ccccc2o1)c1ccccc1	-25%	i	-9	1.6µM*	18%	5

Assay outcomes deposited in PubChem BioAssay by National Center for Advancing Translational Sciences (NCATS).
